Measurements as given in the supplement of paper PMC8728848.
Many of the other results were omitted from the sample, so the strongest signals are more common in it than they were.

How the values were obtained:
Assay in all cases: glycan array binding signal (z-score within array); higher = stronger binding
Settings in all cases: glycan notation: IUPAC condensed, linker removed
[1] = target: Gal(b1-4)GlcNAc(b1-3)Gal(b1-4)GlcNAc(b1-3)Gal(b1-4)GlcNAc(b1-3)Gal(b1-4)GlcNAc(b1-2)[Gal(b1-4)GlcNAc(b1-3)Gal(b1-4)GlcNAc(b1-3)Gal(b1-4)GlcNAc(b1-3)Gal(b1-4)GlcNAc(b1-6)]Man(a1-6)[Gal(b1-4)GlcNAc(b1-3)Gal(b1-4)GlcNAc(b1-3)Gal(b1-4)GlcNAc(b1-3)Gal(b1-4)GlcNAc(b1-2)Man(a1-3)]Man(b1-4)GlcNAc(b1-4)[Fuc(a1-6)]GlcNAc
Outline: (§1)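 Negative Z-scores can be read as non-binding. The Z-score is calculated within each array and then averaged across arrays of one protein sequence at different concentrations or buffers and across linkers. Arrays, 3228 in all, were curated from the Consortium for Functional Glycomics database and kept only where the protein sequence was available.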

[2] = target: Gal(b1-4)GlcNAc(b1-6)Gal(b1-4)GlcNAc
Outline: as §1

Gal3S(b1-3)GalNAc = target: Gal3S(b1-3)GalNAc
Outline: as §1

Gal3S(b1-4)GlcNAc6S = target: Gal3S(b1-4)GlcNAc6S
Outline: as §1

[3] = target: Gal3S(b1-4)[Fuc(a1-3)]GlcNAc
Outline: as §1

[4] = target: Gal3S(b1-4)[Fuc(a1-3)]GlcNAc6S
Outline: as §1

Gal6S(b1-4)GlcNAc6S = target: Gal6S(b1-4)GlcNAc6S
Outline: as §1

GalNAc(b1-4)Gal(b1-4)Glc = target: GalNAc(b1-4)Gal(b1-4)Glc
Outline: as §1

GalNAc3S(b1-4)GlcNAc = target: GalNAc3S(b1-4)GlcNAc
Outline: as §1

GalNAc4S6S(b1-4)GlcNAc = target: GalNAc4S6S(b1-4)GlcNAc
Outline: as §1

[5] = target: GlcNAc(a1-4)Gal(b1-4)GlcNAc(b1-3)Gal(b1-4)[Fuc(a1-3)]GlcNAc(b1-3)Gal(b1-4)[Fuc(a1-3)]GlcNAc
Outline: as §1

[6] = target: GlcNAc(a1-6)Gal(b1-4)GlcNAc
Outline: as §1

[7] = target: GlcNAc(b1-2)Man(a1-3)[GlcNAc(b1-4)][GlcNAc(b1-2)Man(a1-6)]Man(b1-4)GlcNAc(b1-4)[Fuc(a1-6)]GlcNAc
Outline: as §1

[8] = target: GlcNAc(b1-3)Gal(b1-4)GlcNAc(b1-3)Gal(b1-4)GlcNAc(b1-3)Gal(b1-4)GlcNAc(b1-3)Gal(b1-4)GlcNAc(b1-2)Man(a1-3)[GlcNAc(b1-3)Gal(b1-4)GlcNAc(b1-3)Gal(b1-4)GlcNAc(b1-3)Gal(b1-4)GlcNAc(b1-3)Gal(b1-4)GlcNAc(b1-2)Man(a1-6)]Man(b1-4)GlcNAc(b1-4)[Fuc(a1-6)]GlcNAc
Outline: as §1

[9] = target: GlcNAc(b1-3)Gal(b1-4)GlcNAc(b1-6)[Gal(b1-3)]GalNAc
Outline: as §1

[10] = target: GlcNAc(b1-3)Gal(b1-4)GlcNAc(b1-6)[GlcNAc(b1-3)]Gal(b1-4)GlcNAc
Outline: as §1

[11] = target: GlcNAc(b1-4)[GlcNAc(b1-6)]GalNAc
Outline: as §1

[12] = target: Man(a1-2)Man(a1-2)Man(a1-3)Man
Outline: as §1

Man(b1-4)GlcNAc = target: Man(b1-4)GlcNAc
Outline: as §1

[13] = target: Neu5Ac(a2-3)Gal(b1-3)GalNAc(b1-3)Gal(a1-4)Gal(b1-4)Glc
Outline: as §1

[14] = target: Neu5Ac(a2-3)Gal(b1-3)[Fuc(a1-4)]GlcNAc(b1-3)Gal(b1-3)[Fuc(a1-4)]GlcNAc
Outline: as §1

[15] = target: Neu5Ac(a2-3)Gal(b1-4)GlcNAc(b1-2)[Neu5Ac(a2-3)Gal(b1-4)GlcNAc(b1-4)]Man(a1-3)[GlcNAc(b1-4)][Neu5Ac(a2-3)Gal(b1-4)GlcNAc(b1-4)Man(a1-6)]Man(b1-4)GlcNAc(b1-4)GlcNAc
Outline: as §1

[16] = target: Neu5Ac(a2-3)[GalNAc(b1-4)]Gal(b1-4)GlcNAc
Outline: as §1

[17] = target: Neu5Ac(a2-6)Gal(b1-4)GlcNAc(b1-3)GalNAc
Outline: as §1

[18] = target: Neu5Ac(a2-6)GlcNAc(b1-4)GlcNAc
Outline: as §1

[19] = target: Neu5Ac(a2-8)Neu5Ac(a2-3)Gal(b1-3)GalNAc(b1-4)[Neu5Ac(a2-3)]Gal(b1-4)Glc
Outline: as §1

[20] = target: Neu5Gc(a2-6)Gal(b1-4)GlcNAc
Outline: as §1

B1: Flo1 (Saccharomyces cerevisiae), P32768 (protein)
chain: SGATEACLPAGQRKSGMNINFYQYSLKDSSTYSNAAYMAYGYASKTKLGSVGGQTDISIDYNIPCVSSSGTFPCPQEDSYGNWGCKGMGACSNSQGIAYWSTDLFGFYTTPTNVTLEMTGYFLPPQTGSYTFKFATVDDSAILSVGGATAFNCCAQQQPPITSTNFTIDGIKPWGGSLPPNIEGTVYMYAGYYYPMKVVYSNAVSWGTLPISVTLPDGTTVSDDFEGYVYSFDDDLSQSNCTVPDPSNY
In the case of B1, the “glycan array binding signal (z-score)” value [1] is reported as 1.44, the “glycan array binding signal (z-score)” value [2] is reported as -0.551 and the “glycan array binding signal (z-score)” value (Gal3S(b1-3)GalNAc) is reported as -0.392. The “glycan array binding signal (z-score)” value (Gal3S(b1-4)GlcNAc6S) was -0.289, the “glycan array binding signal (z-score)” value [3] was -0.778 and the “glycan array binding signal (z-score)” value [4] was -0.547. For the same binder, the “glycan array binding signal (z-score)” value (Gal6S(b1-4)GlcNAc6S) was -0.216, the “glycan array binding signal (z-score)” value (GalNAc(b1-4)Gal(b1-4)Glc) was 3.53 and the “glycan array binding signal (z-score)” value (GalNAc3S(b1-4)GlcNAc) was -0.358. The “glycan array binding signal (z-score)” value (GalNAc4S6S(b1-4)GlcNAc) was 3.28, the “glycan array binding signal (z-score)” value [5] was 2.23 and the “glycan array binding signal (z-score)” value [6] was -0.009. The “glycan array binding signal (z-score)” value [7] was 0.011, the “glycan array binding signal (z-score)” value [8] was -0.202 and the “glycan array binding signal (z-score)” value [9] was -0.618. For the same binder, the “glycan array binding signal (z-score)” value [10] was -2.82, the “glycan array binding signal (z-score)” value [11] was -0.024 and the “glycan array binding signal (z-score)” value [12] was 0.403. For the same binder, the “glycan array binding signal (z-score)” value (Man(b1-4)GlcNAc) was -0.306, the “glycan array binding signal (z-score)” value [13] was -0.211 and the “glycan array binding signal (z-score)” value [14] was 0.24. For the same binder, the “glycan array binding signal (z-score)” value [15] was 0.143, the “glycan array binding signal (z-score)” value [16] was 0.215 and the “glycan array binding signal (z-score)” value [17] was 0.748. For the same binder, the “glycan array binding signal (z-score)” value [18] was -0.394, the “glycan array binding signal (z-score)” value [19] was 1.62 and the “glycan array binding signal (z-score)” value [20] was -0.199.
